Compound activity as filed in PubChem BioAssay.
In the library only some 4.7% were active in any assay of this set; here they are far more common.
SARS 3CLpro inh: SARS-CoV 3CLpro protease inhibition | inhibition, % at 6 µM | P0C6X7 | 0.14% of 290,000 active | recombinant SARS-CoV 3CLpro, quenched FRET peptide cleavage | AID 1706; in the data active = inhibition above about 12%
DUSP3 inh: inhibitors of human VHR1 phosphatase (DUSP3) | recombinant VHR phosphatase, pNPP absorbance | 0.52% of 290,000 active | P51452 | inhibition, % at 13.3 µM; in the data active = inhibition above about 50%
RecA splice inh: inhibitors of M. tuberculosis RecA intein splicing | AID 2221 | inhibition, % (no concentration beside the values) | 0.75% of 290,000 active | cell-free RecA intein splicing, fluorescence | P9WHJ3; in the data active = inhibition above about 30%;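 also: 0% = vehicle wells and 100% = reference inhibitor control wells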
Target sequence (P9WHJ3 whole entry, looked up, canonical isoform): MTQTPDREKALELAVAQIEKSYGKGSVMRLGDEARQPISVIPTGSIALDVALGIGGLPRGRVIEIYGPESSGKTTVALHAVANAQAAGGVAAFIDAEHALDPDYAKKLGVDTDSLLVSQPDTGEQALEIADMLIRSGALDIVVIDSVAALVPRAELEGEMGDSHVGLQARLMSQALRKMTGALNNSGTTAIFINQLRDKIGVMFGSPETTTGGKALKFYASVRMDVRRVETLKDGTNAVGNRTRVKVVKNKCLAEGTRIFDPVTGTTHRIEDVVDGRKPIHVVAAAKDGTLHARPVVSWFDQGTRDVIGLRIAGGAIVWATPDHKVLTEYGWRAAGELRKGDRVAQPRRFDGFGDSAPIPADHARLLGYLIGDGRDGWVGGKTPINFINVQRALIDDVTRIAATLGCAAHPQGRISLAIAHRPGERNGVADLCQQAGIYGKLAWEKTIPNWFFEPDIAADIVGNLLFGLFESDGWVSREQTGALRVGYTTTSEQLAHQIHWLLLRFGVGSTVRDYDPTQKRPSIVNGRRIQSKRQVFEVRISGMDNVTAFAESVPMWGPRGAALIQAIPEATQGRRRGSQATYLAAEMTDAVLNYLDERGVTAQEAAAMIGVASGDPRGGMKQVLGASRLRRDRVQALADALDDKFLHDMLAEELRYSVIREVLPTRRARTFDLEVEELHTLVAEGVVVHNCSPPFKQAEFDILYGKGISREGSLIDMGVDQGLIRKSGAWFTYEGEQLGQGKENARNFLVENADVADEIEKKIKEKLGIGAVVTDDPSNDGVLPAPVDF
FBA Mtb inh: inhibitors of M. tuberculosis fructose-bisphosphate aldolase; P9WQA3; purified M. tuberculosis FBA, fluorescence read-out; inhibition, % at 1 µM; 2.3% of 360,000 active;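 also: 0% = vehicle and 100% = reference inhibitor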
CCHF vOTU inh: blocks the CCHF virus ovarian tumor domain protease | 0.55% of 370,000 active | inhibition, % at 11.5 µM | CCHFV vOTU protease, Pep-AMC fluorescence; in the data active = inhibition above about 30%; also: 0% = vehicle wells with enzyme and 100% = no enzyme wells
GDH-TPI counter-1: GDH-TPI coupled enzyme inhibition counter-screen; GDH-TPI coupled enzyme counterscreen, NADH absorbance; inhibition, % at 4.8 µM; 1.2% of 360,000 active; AID 588335; in the data active = inhibition above about 30%;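 also: 0% = DMSO wells and 100% = wells lacking the enzyme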
Mtb FBA inh conf: confirmation of M. tuberculosis fructose-bisphosphate aldolase inhibitors. shares compounds with FBA Mtb inh. purified M. tuberculosis FBA, fluorescence read-out. inhibition, % at 1 µM. 78% of 5,600 active. AID 651616;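 also: 0% = vehicle wells and 100% = reference inhibitor wells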
GDH-TPI counter-2: inhibits GDH-TPI coupling enzymes, flagging Mtb FBA hits. GDH-TPI coupled enzyme counterscreen, fluorescence. inhibition, % at 1 µM. shares compounds with FBA Mtb inh. 81% of 5,600 active. AID 652141; in the data active = inhibition above about 10%
GDH-TPI dose: GDH-TPI dose response counter-screen for Mtb FBA; shares compounds with FBA Mtb inh; GDH-TPI coupled enzyme assay, fluorescence, artifact counterscreen; IC50, µM; 79% of 170 active; AID 652145; call rule not given here
* = called active by the depositor; x = not tested or not shown; + = active, no number. Rule as the data show it, unless noted: active = inhibition above about 27%; inactive = the rest.

SMILES	SARS 3CLpro inh	DUSP3 inh	RecA splice inh	FBA Mtb inh	CCHF vOTU inh	GDH-TPI counter-1	Mtb FBA inh conf	GDH-TPI counter-2	others
CCOc1ccc(NC(=O)CCC(=O)N/N=C(\C)c2cccs2)cc1	-1	6	-3	7	5	9	x	x
CN(C)CCCNC(=O)C[C@H]1C[C@H](C(=O)N2CCOCC2)[C@@]2(C)c3[nH]c4cc(-c5ccco5)ccc4c3CCN2C1=O	x	x	x	33*	-25	12	135*	110*
CCNC(=S)Nc1cc2oc3ccccc3c2cc1OC	-6	1	-2	31*	-7	7	4	5
Cc1cc(-c2ccccc2)n2nc(C)c(C#N)c2n1	0	1	1	27*	-25	7	+	+
COCCNC(=O)C1CCCN(Cc2ccccc2F)CC1 (stereo unspecified)	x	x	x	0	x	7	x	x
CCCCN1CN2Cc3ccccc3C2CS1(=O)=O (stereo unspecified)	x	x	x	x	-1	x	x	x
CCCN1C(=O)c2ccccc2NC1c1ccc(OC)c(CSc2ccccn2)c1 (stereo unspecified)	-2	13	1	56*	-55	5	140*	105*
COc1ccc(CCn2c(=N)c(C(=O)NC3CCCC3)cc3c(=O)n4cccc(C)c4nc32)cc1	-5	-27	-13	3	6	15	x	x
CCc1cc2c(CN3CCN(Cc4ccccc4)CC3)cc(=O)oc2cc1O	-2	6	-158	97*	-202	7	113*	93*
Cc1cccc(OC[C@@H](O)CN2CCC(C(O)(c3ccccc3)c3ccccc3)CC2)c1	x	x	x	x	2	x	x	x
CCCCN1CC(COCc2ccccc2)Oc2cccc(Oc3ccc(SC)c(C)c3)c2S1(=O)=O (stereo unspecified)	x	x	x	x	10	x	x	x
Cc1ccc(NC(=O)c2cc(F)c(F)cc2Cl)nc1	-2	26	-2	82*	-2	-1	136*	124*
CC(C)OC(=O)c1c(N)n(Cc2ccco2)c2nc3ccccc3nc12	2	x	-74	43*	-71	-14	131*	98*
O=C1c2ccccc2-c2ncnc3cccc1c23	-2	x	x	x	x	x	x	x
Cc1cc(OCC(=O)N2CCC(C(N)=O)CC2)c2c(C)cc(=O)oc2c1	-1	17	-1	33*	-14	9	17	15*
COc1ccc2oc(=O)c(C(=O)n3ccc(C)n3)cc2c1	1	13	x	40*	-17	16	78*	54*
CCC(C)N(C(=O)CSc1nnc(-c2cccnc2)n1C1CCCCC1)C(C)CC (stereo unspecified)	x	x	x	x	-2	x	x	x
CCN(CC)CCNC(=O)Cn1c(-c2ccccn2)nc2ccccc21	1	8	-3	37*	-12	1	145*	121*
COC(=O)CSc1nc(-c2cccs2)ccc1C#N	3	25	2	71*	-44	-4	+	+
CCn1c2ccccc2c(=O)c2ccccc21	3	1	-273	87*	-150	7	5	-4
O=c1oc(-c2ccccc2)cc2ccccc12	x	x	x	44*	-14	11	71*	47*
Cc1ccc(S(=O)(=O)N2CN(CC3CCCO3)c3nc4ccccc4nc32)c(C)c1 (stereo unspecified)	1	-16	5	8	-25	6	x	x
CCn1nc2cc(C(=O)NCCc3cccs3)ccc2c1OC	-1	2	-4	41*	-23	4	+	196*
O=C(C=Cc1ccc(O)c(O)c1)NCC(=O)NC(Cc1ccccc1)C(=O)O (stereo unspecified)	x	x	x	x	1	x	x	x
COc1ccc(OC)c(NC(=O)Nc2c(O)ccc3ccccc23)c1	x	x	-1	4	-12	4	x	x
SMILES	SARS 3CLpro inh	DUSP3 inh	RecA splice inh	FBA Mtb inh	CCHF vOTU inh	GDH-TPI counter-1	Mtb FBA inh conf	GDH-TPI counter-2	others
COCCCn1c(C(=O)NCCC2=CCCCC2)cc2c(=O)n3ccccc3nc21	-3	-9	0	47*	-60	2	48*	36*
CNc1cncc(-c2cc(C)c(O)c(C)c2)n1	x	x	x	20	-1	15	x	x
O=C(NCCc1ccc2c(c1)OCO2)Oc1ccccc1	x	x	x	x	-4	x	x	x
O=C(c1cc(-c2cccc(Br)c2)nc2ccccc12)N1CCCC1	0	6	8	5	1	6	x	x
OC(c1ccccc1)(c1ccccc1)c1nccc2ccccc12	x	x	x	2	-10	-7	x	x
Cc1cccc(S(=O)(=O)N(C)C[C@@H]2OCc3cnnn3CCCC(=O)N([C@@H](C)CO)C[C@@H]2C)c1	x	x	x	-1	-8	-1	x	x
CC(C)(C)C(=O)/C=c1\[nH]c(=O)/c(=C\c2ccc(F)cc2)s1	3	22	1	-3	20	20	x	x
CSc1nc(-c2ccccc2)cc(C(F)(F)F)c1C#N	-8	23	2	2	-12	7	x	x
CCC(C)(C)n1nnnc1C(c1cc2cc3c(cc2[nH]c1=O)OCO3)N1CCN(C)CC1 (stereo unspecified)	0	6	-7	59*	-62	25	32*	28*
CCC(=O)Nc1ccc2ccccc2c1	5	0	2	0	-10	-11	x	x
O=C(N/N=C/c1ccc(N2CCOCC2)cc1)c1ccccc1NS(=O)(=O)c1cccs1	1	9	-4	44*	-3	38*	+	+
O=C(C1=NNCC1c1ccccc1)C1OC1c1ccccc1 (stereo unspecified)	-2	17	2	5	-1	10	x	x
CS(=O)(=O)N(Cc1ccc(Cl)cc1)c1ccc(C(=O)NCC2CCCO2)cc1 (stereo unspecified)	1	12	0	2	6	-2	x	x
COc1cc(-c2nc3cccc(C)n3c2NCC2CCCO2)ccc1O (stereo unspecified)	1	-10	-82	29*	-11	-10	+	+
Cc1ccc2nc(-c3ccco3)c(Cc3ccccc3)n2c1	x	x	x	36*	-14	x	181*	108*
Cc1cnc(CN(C)C(=O)C2CCC(=O)N(CCc3ccc(Cl)cc3)C2)[nH]1 (stereo unspecified)	x	x	x	-4	16	-4	x	x
Cc1cc(Br)ccc1N=C1NC(=O)CS1	-5	-18	-4	2	2	3	x	x
